This is an account of results in PubChem BioAssay.

Assay [1] in a line: reducers of endogenous Her2 protein level, primary screen, SKBR3 breast tumor cells, AlphaScreen, ATP viability (AID 461).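 For Her2 level: lower value means less Her2 protein in the cells.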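 For viability: percent of carrier control wells set as 100% viability.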 The note with it: 18-24 h, measured here: SKBR3 viability, ATP luminescence, at 10 µM. A general note: In Alpha technology, singlet oxygen from a donor bead excites a nearby acceptor bead.
For assay [2], the target named is Receptor tyrosine-protein kinase erbB-2 (Homo sapiens) (UniProt P04626). Described as above. The note with it: 18-24 h, at 10 µM, stronger effect = lower value.
Assay [3] in a line: SK-BR-3 cell growth inhibitors, pilot screen, 24 h, human (AID 572;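 active = viability at or below 10% of carrier control in both of two separate runs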;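 note: compound exposure lasted between 18 and 24 h rather than exactly 24 h; 100% = carrier-treated control wells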). As to conditions: SK-BR-3 viability, CellTiter-Glo luminescence, at 10 µM, stronger effect = lower value. On the technique in general: Cellular ATP, detected with luciferase, serves as a proxy for viable cell number.
Assay [4] can be described thus: HUVEC growth inhibition – cell-based, human, primary screen (AID 575;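 active = viability at or below 30% in both replicate assays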;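 note: 100% = median of untreated cell wells with 0.1% DMSO on each plate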). The note with it: HUVEC proliferation, CellTiter-Glo luminescence, 72 h; at 10 µM; stronger effect = lower value.
Assay [5] is described as follows: growth inhibitors of H69AR lung tumor, primary screen, human, duplicate replicates (AID 580;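 active = viability at or under a set limit in both replicates, limit being median viability minus 3 SD, cut at about 48% in these data, passing the limit was not always enough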;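 note: 100% = mean luminescence of untreated wells and 0% = no signal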). As to conditions: H69AR lung tumor cells viability, ATP luminescence, 72 h; at 10 µM; stronger effect = lower value.
Assay [6] can be described thus: reversal of MRP1-mediated doxorubicin resistance, pilot screen, H69AR cells, doxorubicin co-treatment (AID 601;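 active = viability loss from added drug above about 55%, and viability with drug at most 40%, in both replicates, limit read from the data, passing the limit was not always enough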). The note with it: CellTiter-Glo, 72 h, at 10 µM; for differential viability (reversal): stronger effect = higher value.
The nature of assay [7]: 384-well plate pilot, post-Golgi transport modulator project, inhibition of yeast transport mutant growth (AID 636; in the data active = inhibition above about 31%). As to conditions: absorbance 615 nm, about 18 h, stronger effect = higher value.
A short description of assay [8]: growth suppression of yeast trafficking mutant, preliminary HTS, modulators of trafficking downstream of Golgi apparatus project, 1536-format plate, OD 615 nm (AID 637; in the data active = inhibition above about 30%). As to conditions: yeast transport mutant growth, absorbance 615 nm, 18 h; stronger effect = higher value.
Assay [9] can be described thus: OD615 S. cerevisiae growth inhibition, permissive medium, pilot counter-assay, permissive growth control for S. cerevisiae lifespan shortening project (AID 705;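 active = growth inhibition above 25% in both replicates, a cutoff set 3 SD above the mean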). As to conditions: OD615, 24 h, at 10 µM, stronger effect = higher value.
Assay [10] in a line: Restrictive medium S. cerevisiae growth inhibition, OD615, pilot screen of yeast lifespan reduction project, restrictive growth control (AID 706;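 active = growth inhibition above a set limit, 3 SD over mean compound inhibition, in both replicates, cut at about 43% in these data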;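 note: modified DeaD lifespan yeast strain shifted to restrictive glucose medium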). The note with it: OD615, 48 h, at 10 µM, stronger effect = higher value.
The nature of assay [11]: viability gain of MRP-1-high H69AR cells under doxorubicin, pilot screen, MRP-1 activator project, CellTiter-Glo, duplicate (AID 807;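 active = viability increase at or above a cutoff of the median across tested compounds plus 3 SD, cut at about 8.5% in these data, passing the limit was not always enough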;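 note: compound pretreatment 18-22 h then 72 h combined with doxorubicin; 0% = doxorubicin alone and 100% = vehicle without doxorubicin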). The note with it: H69AR viability with doxorubicin, CellTiter-Glo luminescence; at 10 µM; stronger effect = higher value.
The nature of assay [12]: growth suppression of beta-catenin knockout HCT116, pilot screen, human colon tumor cells (AID 823;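 active = cell viability at or below a set limit in both duplicate runs, the limit being the all-compound median minus 4 SD, cut at about 23% in these data, passing the limit was not always enough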;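 note: 0% = wells killed by 20 µM Hyamine and 100% = untreated DMSO cell wells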). The note with it: CellTiter-Glo, 60 h, at 10 µM, stronger effect = lower value.
The nature of assay [13]: growth suppression of PTEN-deleted HCT116, pilot screen, cell-based, HCT116 clonal line, CellTiter-Glo (AID 824;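 active = viability at or below 27.92% in each of two runs, the all-compound median minus 4 SD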;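 note: 0% = 20 µM Hyamine control and 100% = vehicle cell control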). As to conditions: 60 h, at 10 µM, stronger effect = lower value.
The nature of assay [14]: inhibitors of the yeast RAM network, pilot screen, dse1pr::URA3 reporter, 5-FOA selection (AID 869;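 active = inhibition over a set limit, the all-compound mean plus 3 SD, in both replicate runs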;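 note: 0% = DMSO wells with no growth and 100% = 10 µM 1-NA-PP1 with full growth; RAM network block rescues cells from 5-FOA so hits raise OD615 growth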). As to conditions: S. cerevisiae dse1pr::URA3 5-FOA growth, OD615, 2 d; at 10 µM; stronger effect = higher value; strain carries analog-sensitive mutant Cbk1 kinase.
Assay [15] is described as follows: RAM signaling pathway blockade in yeast – S. cerevisiae, Pdr1DBD-CYC8 efflux-inhibited sensitized strain, primary screen (AID 1298;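 active = RAM network inhibition above 8.4% in each of two replicates, 3 SD over the compound average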;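 note: 0% = DMSO untreated cells without growth and 100% = 10 µM 1-NA-PP1 full growth; higher means more yeast growth rescued from 5-FOA killing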). The note with it: S. cerevisiae cbk1-as DSE1-URA3 strain, 5-FOA growth OD615, 2 d; at 50 µM; stronger effect = higher value.
Where [16] appears, read: H69AR cells + 2 uM doxorubicin, measured here: viability with 2 uM doxorubicin, stronger effect = lower value.
The mark [17] stands for this setting: H69AR cells, compound alone cytotoxicity.

Results filed as inconclusive are left out. Calls of active or inactive are those of the source.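 Rule for the calls, unless noted: active = Her2 level under about 52% in both replicate screens, with viability over 70% of control (limit read from the data); inconclusive = Her2 under the limit in one screen only, or viability under 70%; inactive = Her2 level above the set limit.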

Sequence of Receptor tyrosine-protein kinase erbB-2 (Homo sapiens) (P04626 whole entry, looked up): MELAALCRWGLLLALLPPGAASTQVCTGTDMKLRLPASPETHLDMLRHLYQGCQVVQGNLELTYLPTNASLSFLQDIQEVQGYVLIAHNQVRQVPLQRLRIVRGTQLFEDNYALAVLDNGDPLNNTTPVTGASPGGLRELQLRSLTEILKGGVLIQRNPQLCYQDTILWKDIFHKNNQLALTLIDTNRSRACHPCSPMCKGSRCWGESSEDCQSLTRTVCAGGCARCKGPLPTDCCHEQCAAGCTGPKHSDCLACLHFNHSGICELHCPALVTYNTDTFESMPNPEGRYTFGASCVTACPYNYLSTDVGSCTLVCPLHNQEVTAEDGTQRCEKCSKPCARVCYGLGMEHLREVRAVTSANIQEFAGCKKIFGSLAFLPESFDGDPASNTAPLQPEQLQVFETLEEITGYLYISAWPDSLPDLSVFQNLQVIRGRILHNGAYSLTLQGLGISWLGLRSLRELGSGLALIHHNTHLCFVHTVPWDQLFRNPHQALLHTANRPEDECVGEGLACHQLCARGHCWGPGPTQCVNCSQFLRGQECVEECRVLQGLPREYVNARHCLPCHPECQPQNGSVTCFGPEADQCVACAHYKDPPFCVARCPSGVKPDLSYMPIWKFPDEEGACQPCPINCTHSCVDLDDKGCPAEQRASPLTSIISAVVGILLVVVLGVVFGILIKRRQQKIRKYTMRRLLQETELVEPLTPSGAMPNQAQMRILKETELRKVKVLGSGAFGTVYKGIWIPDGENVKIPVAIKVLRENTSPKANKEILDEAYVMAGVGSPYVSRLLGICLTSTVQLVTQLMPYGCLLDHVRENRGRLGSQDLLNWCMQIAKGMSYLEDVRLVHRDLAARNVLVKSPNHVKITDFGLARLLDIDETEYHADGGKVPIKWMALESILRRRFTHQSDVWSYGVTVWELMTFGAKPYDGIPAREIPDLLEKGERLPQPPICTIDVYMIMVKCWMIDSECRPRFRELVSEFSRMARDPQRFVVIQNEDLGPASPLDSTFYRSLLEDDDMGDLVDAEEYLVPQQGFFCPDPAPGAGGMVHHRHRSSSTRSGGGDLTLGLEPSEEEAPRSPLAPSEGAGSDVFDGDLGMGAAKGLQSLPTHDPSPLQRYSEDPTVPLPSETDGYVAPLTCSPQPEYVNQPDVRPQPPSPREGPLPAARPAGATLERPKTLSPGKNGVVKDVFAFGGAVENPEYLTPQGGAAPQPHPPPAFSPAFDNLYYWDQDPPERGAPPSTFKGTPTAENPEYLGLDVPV

By viability is commonly meant a read-out of living cells in per cent, often relative to untreated cells. As usually defined, the inhibition is the relative decrease from the control value, in per cent. For the molecule `COc1ccccc1NC1=C(C)C(=O)CC1`, the viability is 98% in [1]; 98% (inactive) in assay [3]; 90.4% (inactive) in [4]; 88.7% (inactive) in [5]; 74.1% in assay [6] (setting [16]); 88.7% in assay [6] (setting [17]). In addition, the viability in [12] was 75.4% (inactive); in assay [13] it was 85.5% (inactive). Moreover, the Her2 level in [2] was 72% (inactive). In assay [6] (H69AR cells + 2 uM doxorubicin), the differential viability (reversal) is 14.5% (inactive). The inhibition in assay [7] is -7.43% (inactive); in [8] it was -0.67% (inactive); in [14], 1.62% (inactive). The growth inhibition in assay [9] was -1.07% (inactive); in assay [10] it was -11.9% (inactive). The viability increase in assay [11] is -4.17% (inactive). Further, in assay [15], the RAM network inhibition was -0.26% (inactive).
For `CCOC(=O)N1CCN(C(c2ccc(Cl)cc2)c2sc3nc(C)nn3c2O)CC1` (stereo not given), the viability in assay [1] is 94%; in assay [3], 94% (inactive); in [4], 87.7% (inactive); in assay [5] it was 94.7% (inactive); in assay [6] (setting [16]), 103%; in [6] (setting [17]), 94.7%. Moreover, the viability in assay [12] was 98.4% (inactive); in assay [13] it was 106% (inactive). For the same molecule, in assay [2], the Her2 level is 89% (inactive). Also, the differential viability (reversal) in assay [6] (H69AR cells + 2 uM doxorubicin) is -8.7% (inactive). The inhibition in assay [7] is -4.67% (inactive); in [8], 0.33% (inactive); in [14], 0.72% (inactive). Moreover, the growth inhibition was 1.38% (inactive) in assay [9] and 1.06% (inactive) in assay [10]. The viability increase in [11] was 0.03% (inactive). In addition, the RAM network inhibition in assay [15] was 6.22% (inactive).
In the case of `Cc1cnc(NC(=O)CSc2nnc(COc3c(C)cccc3C)o2)s1`, the viability in assay [1] was 83%; in assay [3], 83% (inactive); in [4], 79.9% (inactive); in assay [5], 87.1% (inactive); in [6] (setting [16]) it was 94%; in [6] (setting [17]), 87.1%. Further, the viability in assay [12] was 93.9% (inactive); in assay [13], 86.1% (inactive). In addition, the Her2 level in assay [2] was 102% (inactive). For the same molecule, in assay [6] (H69AR cells + 2 uM doxorubicin), the differential viability (reversal) was -6.84% (inactive). The figures for the inhibition in assay [7], in [8] and in assay [14] were -5.33% (inactive), 4.83% (inactive) and 1.23% (inactive), respectively. Besides, the growth inhibition in assay [9] was -10.4% (inactive); in assay [10] it was -2.15% (inactive). In addition, in [11], the viability increase was -0.06% (inactive). The RAM network inhibition in assay [15] was 0.63% (inactive).
Consider `CCOC(=O)CN1CC23C=CC(O2)C(C(=O)Nc2ccc(C(C)=O)cc2)C3C1=O` (stereo not given), for which the viability in assay [1] is 87%; in [3] it was 87% (inactive); in assay [4], 101% (inactive); in assay [5], 96.4% (inactive); in assay [6] (setting [16]) it was 94%; in assay [6] (setting [17]), 96.4%. Moreover, the figures for the viability in assay [12] and in assay [13] were 102% (inactive) and 94.2% (inactive), respectively. In addition, the Her2 level in assay [2] was 101% (inactive). Moreover, the differential viability (reversal) in [6] (H69AR cells + 2 uM doxorubicin) was 2.38% (inactive). For the same molecule, the inhibition is -1.07% (inactive) in assay [7], 2.67% (inactive) in [8] and 1.26% (inactive) in [14]. The growth inhibition in [9] is -5.7% (inactive); in assay [10], 2.56% (inactive). The viability increase in assay [11] was -1.78% (inactive). Also, the RAM network inhibition in [15] was 1.41% (inactive).
On to `COc1ccccc1-c1nnc(SCC(=O)NC2CCCCC2)o1`, for which the viability in assay [1] is 83%; in assay [3], 83% (inactive); in [4] it was 89.7% (inactive); in assay [5], 87.8% (inactive); in assay [6] (setting [16]) it was 88.2%; in assay [6] (setting [17]), 87.8%. Moreover, the viability is 94.6% (inactive) in assay [12] and 94.5% (inactive) in [13]. Also, in [2], the Her2 level was 72.5% (inactive). Also, the differential viability (reversal) in assay [6] (H69AR cells + 2 uM doxorubicin) is -0.34% (inactive). Also, the inhibition in [7] is 6.13% (inactive); in assay [8], 1.31% (inactive); in assay [14], -0.42% (inactive). Also, the growth inhibition in [9] is 1.35% (inactive); in assay [10] it was 10.7% (inactive). For the same molecule, the viability increase in assay [11] was -3.27% (inactive). Besides, the RAM network inhibition in [15] is 3.73% (inactive).
